Measurements as given in ChEMBL document CHEMBL2218924, “A broad activity screen in support of a chemogenomic map for kinase signalling research and drug discovery” (Biochem J, 2013).

biological target: RAF proto-oncogene serine/threonine-protein kinase (Homo sapiens) (UniProt P04049); settings: at 10 µM
Sequence (P04049 whole entry): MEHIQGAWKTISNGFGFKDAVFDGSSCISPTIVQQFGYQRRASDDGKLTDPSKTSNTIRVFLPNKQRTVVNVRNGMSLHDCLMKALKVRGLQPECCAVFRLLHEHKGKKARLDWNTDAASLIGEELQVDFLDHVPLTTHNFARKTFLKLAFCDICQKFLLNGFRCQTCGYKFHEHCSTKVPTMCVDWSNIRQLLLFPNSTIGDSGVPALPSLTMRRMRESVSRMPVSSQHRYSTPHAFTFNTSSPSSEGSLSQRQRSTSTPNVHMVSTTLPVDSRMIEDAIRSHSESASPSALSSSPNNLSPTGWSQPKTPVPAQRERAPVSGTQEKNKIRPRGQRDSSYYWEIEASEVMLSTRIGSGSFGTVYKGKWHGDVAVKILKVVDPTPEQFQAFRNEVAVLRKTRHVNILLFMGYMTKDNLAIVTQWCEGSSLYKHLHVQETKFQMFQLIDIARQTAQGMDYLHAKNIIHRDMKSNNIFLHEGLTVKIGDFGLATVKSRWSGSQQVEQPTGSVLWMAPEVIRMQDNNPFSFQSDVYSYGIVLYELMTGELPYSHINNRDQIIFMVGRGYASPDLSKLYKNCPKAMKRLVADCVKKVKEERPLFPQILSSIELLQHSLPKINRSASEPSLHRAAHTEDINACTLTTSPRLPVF

SMILES	residual activity [%]
CN[C@@H]1C[C@H]2O[C@@](C)([C@@H]1OC)n1c3ccccc3c3c4c(c5c6ccccc6n2c5c31)C(=O)NC4	99
CC(C)(C)c1cc(C=C(C#N)C#N)cc(Br)c1O	70
Oc1ccc(-c2nc(-c3ccc(F)cc3)c(-c3ccncc3)[nH]2)cc1	1
